The full ranking holds about 35,000 sequences; the median of “fluorescence intensity (a.u.)” is about 10,000, and the highest 2% start at about 52,000. For the sample, the highest values were picked, then their nearest neighbours and some sequences at random.
What follows are sequences tested against T1, OsWOX13 (Oryza sativa, UniProt Q5QMM3 1-267) (assay: protein-binding microarray (RPBM); PBS, 2% BSA, 51.3 ng/ul salmon testes DNA, 50 uM zinc acetate, 200 nM TF, 25 C, 1 h; high values mean tight binding). Details: protein: recombinant; tags: N-terminal polyhistidine and DsRed monomer fusion (pET32a); label: CyDye5-dUTP incorporated in the synthesized complementary strand; 3' TTTTT single-stranded linker to array surface; dsDNA, one strand shown.
T1 sequence: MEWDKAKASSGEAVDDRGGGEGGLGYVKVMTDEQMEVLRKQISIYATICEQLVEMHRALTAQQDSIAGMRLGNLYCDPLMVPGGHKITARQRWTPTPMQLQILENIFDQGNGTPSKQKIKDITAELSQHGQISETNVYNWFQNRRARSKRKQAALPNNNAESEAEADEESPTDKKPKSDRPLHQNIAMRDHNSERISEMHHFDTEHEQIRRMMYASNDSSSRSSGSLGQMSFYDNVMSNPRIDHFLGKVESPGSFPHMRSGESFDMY
Summary of the method: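 Transcription factors, each fused N-terminally to a polyhistidine tag and DsRed, were expressed in E. coli BL21-CodonPlus and purified on Ni–NTA. A custom Agilent array was made double-stranded by primer extension with Cy5-dUTP and blocked with 2% BSA. It was incubated with 200 nM protein in PBS, 2% BSA, salmon testes DNA and 50 µM zinc acetate at 25 °C for 1 h, then washed. The binding signal is per-feature fluorescence intensity (arbitrary units) read on an Axon 4000B scanner.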

Row | Sequence | binding signal
1 | CAAATGAGCTAATACTTAATTAATAATGCGCTAATGGATCCGGAGTCACCTAGTGCAG | 4340 fluorescence intensity (a.u.)
2 | TGTTAATCTTGCTGATTTTGTTATTGATTTTAATGCTATGCGGAGTCACCTAGTGCAG | 17300 fluorescence intensity (a.u.)
3 | CAAAATTAACTTGCGCGCCACTCTGCCTCTCAACCCTTCACGGAGTCACCTAGTGCAG | 8740 fluorescence intensity (a.u.)
4 | GATTAAGATTTTATCCGATTGATGATGCGCCGTAGCAGTGCGGAGTCACCTAGTGCAG | 8650 fluorescence intensity (a.u.)
5 | TAAACCTAATTAATCATCATTAGCAAATGTTTACTGTAGCCGGAGTCACCTAGTGCAG | 30400 fluorescence intensity (a.u.)
6 | AGTTGACAGTTCCAATTAATCGTTCATGCGACCCAATTGACGGAGTCACCTAGTGCAG | 21500 fluorescence intensity (a.u.)
7 | AATATACTTAATTACCTCTATTAGTTAATATACTTAACACCGGAGTCACCTAGTGCAG | 12000 fluorescence intensity (a.u.)
8 | GTATATTTAATAATAAATCAACTCGCAATGAGACAAAATGCGGAGTCACCTAGTGCAG | 4570 fluorescence intensity (a.u.)
9 | TATTAATTACAGATTGACAAAACACAAGATTTGCCTGTATCGGAGTCACCTAGTGCAG | 61800 fluorescence intensity (a.u.)
10 | AAAGTTAATCAAATTGACTAATTAGTGCTAGATATGTCCTCGGAGTCACCTAGTGCAG | 60600 fluorescence intensity (a.u.)
11 | ATGAATAAGCTATTAGATTGACTATAGATAAATTGGAGCTCGGAGTCACCTAGTGCAG | 18200 fluorescence intensity (a.u.)
12 | TAATAATTTGGGGAGCTTAATTGCTATCCAGTGATATATACGGAGTCACCTAGTGCAG | 11100 fluorescence intensity (a.u.)
13 | ACTAGTTAATCACGATTGATGGAAGCGGTTGATTGAATGACGGAGTCACCTAGTGCAG | 51400 fluorescence intensity (a.u.)
14 | TTATACAAATTATACCTGTTAATTATTGTGATTGTTTGGTCGGAGTCACCTAGTGCAG | 36800 fluorescence intensity (a.u.)
15 | AAAATCACTGGATTAATTGATTGCGTCGTACTATCATTGCCGGAGTCACCTAGTGCAG | 64600 fluorescence intensity (a.u.)
16 | AGCCTAATTAATCCGATATTAGTAAATGTTTACTGTAGCACGGAGTCACCTAGTGCAG | 15000 fluorescence intensity (a.u.)
17 | TGAAATGTAATTGTGATTTTATCTTGAAATGATCCGATGGCGGAGTCACCTAGTGCAG | 31400 fluorescence intensity (a.u.)
18 | AAGGTTAATTGGATCCATGCCACGCGAATTGTGGCAAATCCGGAGTCACCTAGTGCAG | 22100 fluorescence intensity (a.u.)
19 | ATTGTATCTAATTATTGGCAACATGGAAATTAATCTCTTGCGGAGTCACCTAGTGCAG | 9160 fluorescence intensity (a.u.)
20 | GTTGATTTCACGACCTGCTCGCTGAGGAATGGAGGTCCAGCGGAGTCACCTAGTGCAG | 3180 fluorescence intensity (a.u.)
21 | ACACTAAATTATTCTACCCACAAATTAAATAATTGAAATACGGAGTCACCTAGTGCAG | 9290 fluorescence intensity (a.u.)
22 | GGATAGAATTGATTGAGCGAGAGAGAGAATTGAACACAAACGGAGTCACCTAGTGCAG | 21200 fluorescence intensity (a.u.)
23 | GCTAATAGATTGCTATTGTATCTGCTCTTATGCATGATCGCGGAGTCACCTAGTGCAG | 61200 fluorescence intensity (a.u.)
24 | ATTAATGAACTGTGACATTTCCTTAATTTCATTTTGCTCTCGGAGTCACCTAGTGCAG | 23800 fluorescence intensity (a.u.)

Row | Sequence | binding signal
25 | GACGCCGTCAGCAATGATTGCCTTGCTAGCAGCTGCTTGACGGAGTCACCTAGTGCAG | 4390 fluorescence intensity (a.u.)
26 | CATCTAATTTAAATTTAAATGTTTTAAAAGATAGAGACGTCGGAGTCACCTAGTGCAG | 52400 fluorescence intensity (a.u.)
27 | CCTAATTAATCTGTCATTAGCAAATATTTATTGTAGCATCCGGAGTCACCTAGTGCAG | 47000 fluorescence intensity (a.u.)
28 | ATTAATTATCTAATTAATTAATTAGCCCATCTGCTTACTTCGGAGTCACCTAGTGCAG | 65000 fluorescence intensity (a.u.)
29 | AGTCGAGTCAACTTAATTAACTTAACTTCAACCGTCGCTACGGAGTCACCTAGTGCAG | 5940 fluorescence intensity (a.u.)
30 | TCTGATTTAACTGCATTGCATTTGTGTCATTGACATGTGGCGGAGTCACCTAGTGCAG | 42600 fluorescence intensity (a.u.)
31 | TTTTGATTGCACCTTGCTTCTCGTATACACCCTCACCTATCGGAGTCACCTAGTGCAG | 22200 fluorescence intensity (a.u.)
32 | CATGATTAATTTTAGGCCGGTCATTGCTCGTGTCCTTGTTCGGAGTCACCTAGTGCAG | 65300 fluorescence intensity (a.u.)
33 | AGTGATTAATGAGACAAATAGTACTTTATTGTGACAAGTACGGAGTCACCTAGTGCAG | 30900 fluorescence intensity (a.u.)
34 | GAAGTTGATTATGAGCTCTTGGATCTTTTGGCAGGTGCAACGGAGTCACCTAGTGCAG | 19400 fluorescence intensity (a.u.)
35 | GATTGGTCATAATTATATATATATATTACTTCCTAATCACCGGAGTCACCTAGTGCAG | 6390 fluorescence intensity (a.u.)
36 | TATACAATTATTTAAACAAAATTACCACTTTGCTACAACTCGGAGTCACCTAGTGCAG | 8450 fluorescence intensity (a.u.)
37 | TTATTAATTATCATATTAGTAGTAGTAGTAGTAGCTAGGCCGGAGTCACCTAGTGCAG | 34100 fluorescence intensity (a.u.)
38 | TTAAATCAATAATTAAATATATTTTCATAATAAATTTGTGCGGAGTCACCTAGTGCAG | 27500 fluorescence intensity (a.u.)
39 | CAGATAATTAGCTACCTGTTTAATAGATCATCTTGATCATCGGAGTCACCTAGTGCAG | 53400 fluorescence intensity (a.u.)
40 | CCTGATTCTGATTGGCGCCAACGTACGTACTGTACATGCGCGGAGTCACCTAGTGCAG | 56900 fluorescence intensity (a.u.)
41 | TGGTCCTTTACATTGCAATTAATTTGTTTGGAATTTATTACGGAGTCACCTAGTGCAG | 8240 fluorescence intensity (a.u.)
42 | CTGAGATGCTAATTGTGTGTACACTGTTGAGCACATTTGACGGAGTCACCTAGTGCAG | 3680 fluorescence intensity (a.u.)
43 | AAGATAGATAGATAGATAGATAGATAGATCGATCGATCATCGGAGTCACCTAGTGCAG | 14900 fluorescence intensity (a.u.)
44 | TTAACAGATTCTTCTTAATTAATAAATAAGCTGTCATGATCGGAGTCACCTAGTGCAG | 17300 fluorescence intensity (a.u.)
45 | ATTGATTTGATTGTATTCATAATCATACAATTATCTTAGCCGGAGTCACCTAGTGCAG | 65200 fluorescence intensity (a.u.)
46 | TGGCTCTGATCCATCAATTAGGATTTGCCAGTGCCTCTCCCGGAGTCACCTAGTGCAG | 5390 fluorescence intensity (a.u.)
47 | TCACCTTGATTTCAATCATTGGACAAGTGTCCTAGAAAGTCGGAGTCACCTAGTGCAG | 55300 fluorescence intensity (a.u.)
48 | TGTGATGAATTGAGCGAACCAGCAGGGCTTCGCCGCTCCCCGGAGTCACCTAGTGCAG | 5470 fluorescence intensity (a.u.)
